Assay results as given in PubChem BioAssay (NCI).
Compounds without any hit were thinned out: in the full panel of roughly 83,000, 20% have a hit.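 Cell lines were cultured in 96-well plates, exposed to a single compound concentration, and assessed for percent growth 48 hours later.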 Values without a mark were called inactive. Activity calls are given as the source filed them. Rule for the calls: active = growth percent below 10; inactive = the rest.

What was measured:
Assay in all cases: NCI-60 one-dose screen, 48 h (100 = growth as untreated, 0 = no growth, -100 = all killed)
Settings in all cases: 10 µM
HCT-15 colon = tested on: HCT-15 colon
HT29 colon = tested on: HT29 colon
SNB-75 CNS = tested on: SNB-75 CNS
SNB-19 CNS = tested on: SNB-19 CNS
U251 CNS = tested on: U251 CNS
PC-3 prostate = tested on: PC-3 prostate
SK-MEL-5 melanoma = tested on: SK-MEL-5 melanoma
UACC-62 melanoma = tested on: UACC-62 melanoma
LOX IMVI melanoma = tested on: LOX IMVI melanoma
SK-MEL-28 melanoma = tested on: SK-MEL-28 melanoma
SK-MEL-2 melanoma = tested on: SK-MEL-2 melanoma
EKVX NSCLC = tested on: EKVX NSCLC
UO-31 renal = tested on: UO-31 renal
TK-10 renal = tested on: TK-10 renal
ACHN renal = tested on: ACHN renal
CAKI-1 renal = tested on: CAKI-1 renal
A498 renal = tested on: A498 renal
MOLT-4 leukemia = tested on: MOLT-4 leukemia
CCRF-CEM leukemia = tested on: CCRF-CEM leukemia
SN12C renal = tested on: SN12C renal

SMILES | growth (HCT-15 colon) | growth (HT29 colon) | growth (SNB-75 CNS) | growth (SNB-19 CNS) [%] | growth (U251 CNS) | growth (PC-3 prostate) | growth (SK-MEL-5 melanoma) | growth (UACC-62 melanoma) | growth (LOX IMVI melanoma) | growth (SK-MEL-28 melanoma) | growth (SK-MEL-2 melanoma) | growth (EKVX NSCLC) | growth (UO-31 renal) | growth (TK-10 renal) | growth (ACHN renal) | growth (CAKI-1 renal) [%] | growth (A498 renal) | growth (MOLT-4 leukemia) | growth (CCRF-CEM leukemia) [%] | growth (SN12C renal) [%]
O=C1CC[C@@H](C(=O)N[C@H]2CSSC[C@@H](C(=O)N/C=C/c3ccc(O)cc3)NC(=O)[C@H](Cc3ccccc3)NC(=O)[C@@H]3CCCN3C(=O)[C@@H]3CCCN3C2=O)N1 | 97% | 99.8% | 100% | 94.4 | 96.2% | 87.3% | 97.5% | 99.7% | 94.5% | 101% | 93.5% | 95% | 101% | 94.8% | 100% | 96.5 | 108% | 88.9% | – | –
CCN(CC)c1ccc(/C=C/C2=[N+](C)c3ccccc3C2(C)C)c(C)c1 | 10.5% | 2.67% (active) | 7.22% (active) | 20.6 | 7.12% (active) | 7.18% (active) | -97.5% (active) | -21.4% (active) | 3.02% (active) | 9.14% (active) | -12.7% (active) | 10.6% | 8.27% (active) | 9.49% (active) | 5.97% (active) | 15.5 | 3.94% (active) | -20.4% (active) | – | –
CCOc1ccc(-n2cc(-c3ccc(N(C)C)cc3)[n+]3c2CCCCC3)cc1 | 75.8% | 9.2% (active) | 18.4% | 20.3 | 8.21% (active) | 4.48% (active) | -92.4% (active) | 20.4% | 12.7% | 51.2% | -7.29% (active) | 14.1% | 66.1% | 8.78% (active) | 22.2% | 60.9 | -10.2% (active) | 13.4% | 28.3 | –
CC(=O)Nc1ccc(Sc2ccc(NC(C)=O)cc2)cc1 | 98.9% | 91.2% | 84.1% | 106 | 95.9% | 65.5% | 105% | 96.5% | 96.3% | 102% | 98.9% | 96.3% | 81% | 92.2% | 95.9% | 95.3 | 106% | 71.6% | 89.8 | –
C#CCNCCN1C(=O)c2ccc3c4c(ccc(c24)C1=O)C(=O)N(CCNCC#C)C3=O | 19.5% | 2.13% (active) | 75.4% | 46 | 29.5% | 47.7% | -81.3% (active) | 16.7% | -3.21% (active) | 83.9% | 58.6% | 55.7% | 29.5% | 51.7% | 22.9% | 49.8 | 94.1% | 20% | 40.2 | –
Cc1nc2ccc(-n3c(-c4ccc(Cl)cc4)nc4ccccc4c3=O)cc2n1Cc1ccccc1 | 77% | 95.6% | 95.9% | 108 | 89.1% | 58.6% | 66.7% | 78.4% | 91.9% | 107% | 96.5% | 90.1% | 59% | 111% | 91.9% | 81.3 | 89.7% | 84.1% | – | –
O=C(N/N=c1/ccoc2cccnc12)N1CCN(c2ncccn2)CC1 | 24.9% | 34.6% | 70.7% | 35 | 17.9% | 26.2% | -36.8% (active) | 7.9% (active) | 18.1% | 48.4% | 11.8% | 17.4% | 24.8% | 27.4% | 25.1% | 26 | 45.3% | 8.23% (active) | 30.5 | –
O=[N+]([O-])c1ccc(Br)o1 | 105% | 95.8% | 97.5% | 107 | 103% | 98.8% | 96.9% | 103% | 93.9% | 104% | 94.4% | 101% | 90% | 96.4% | 100% | 98.3 | – | 106% | 114 | –
COc1cccc(C(=O)N(c2ccc(F)c(F)c2)C(C(=O)NC(C)(C)C)c2cc3c(C)cc(C)cc3nc2Cl)c1 (stereo unspecified) | 56.5% | 71.1% | 62.9% | 74.1 | 69% | 30.9% | 58.2% | 66.6% | 68.7% | 85.6% | 77.1% | 54.5% | 48.5% | 70.5% | 59.4% | 42.9 | 59.8% | 43.8% | 53.8 | –
CCOC(=O)Nc1ccc2c(c1)C(=O)N(CCOC)c1ccccc1O2 | 26.1% | 8.18% (active) | 31.9% | 54.5 | 39.3% | 38.4% | 12.3% | 30.6% | 38.7% | 62.9% | 39.9% | 45.4% | 62.2% | 58.7% | 48.1% | 38.7 | – | 35% | 20.6 | –
O=C(c1ccccc1)C(Nc1ccccc1)c1ccccc1 (stereo unspecified) | 97.8% | 86.4% | 79.6% | 101 | 89.6% | 75.5% | 85.6% | 74.9% | 86% | 99% | 90.9% | 86.2% | 66.9% | 93.6% | 89.2% | 87.3 | 94.6% | 90.8% | 94.1 | –
CC(C)c1[nH]nc2c(NCc3ccc(-c4ccccn4)cc3)nc(SCCN)nc12 | 7.24% (active) | -24.2% (active) | -78.5% (active) | 12.2 | 5.64% (active) | -0.489% (active) | -38.6% (active) | -10.2% (active) | -18.5% (active) | -13.8% (active) | -82.1% (active) | 1.6% (active) | 0.673% (active) | -2.72% (active) | 6.26% (active) | 25.6 | -69.5% (active) | -0.423% (active) | – | –
CCCCCc1cc[n+](CC(=O)c2ccc(Cl)cc2)cc1 | 98.5% | 64.7% | 84.4% | 96.7 | 97.8% | 85.7% | 94.9% | 82.8% | 87.4% | 101% | 109% | 93.1% | 91.2% | 98.4% | 99% | 92.5 | 63.1% | 92.7% | 102 | –
Cc1ccc2c(c1)-c1cc(C)nn1-c1ccc(C#N)cc1O2 | 38.7% | 20% | 48.8% | 68.6 | 46.9% | 66.2% | 75.9% | 52.4% | 49.4% | 70.3% | 44.7% | 65.7% | 47.4% | 84.1% | 91.5% | 71.9 | 47.2% | 49.6% | – | –
COc1ccc(COC(=O)CC(C)C)cc1 | 105% | 96.1% | 91.9% | 103 | 92.7% | 94.4% | 93.4% | 99.3% | 97.1% | 110% | 101% | 101% | 93.5% | 90.6% | 105% | 98.7 | 117% | 98.8% | 102 | –
COC(=O)C1(C(=O)OC)C2C(=O)C3C(C21)C3(C(=O)OC(C)(C)C)C(=O)OC(C)(C)C (stereo unspecified) | 108% | 112% | 88.5% | 110 | 104% | 90.2% | 100% | 112% | 103% | 107% | 127% | – | 85.4% | 128% | 102% | 90 | 108% | 105% | 102 | 107
CC(C)C[C@H](NC(=O)Cn1ccc2ccccc2c1=O)B(O)O | 57.9% | 44.7% | 96.8% | 76.8 | 87.6% | 86.9% | 37.9% | 49.8% | 50.6% | 48.7% | 63.5% | – | 50.6% | 11.7% | 29.1% | 40.6 | 30.1% | 9.94% (active) | 15.2 | 75.8
